High-throughput results: PubChem, National Center for Advancing Translational Sciences (NCATS)
A selection: hits, their analogues and other compounds. The true share with any hit is near 11%.
JMJD2A Tudor inh – blocks the human JMJD2A Tudor domain. actives 4.4% (n = 390,000). O75164. Potency, µM (doses to about 114 µM), hits mostly inhibitors. AlphaScreen JMJD2A-Tudor / H3K4me3 peptide binding. AID 504339; note: nearly all actives have a fitted effect of over 50% in size
G9a inh – G9a (human) methyltransferase inhibition | Q96KQ7 | G9a H3K9 monomethylation, AlphaScreen, 2 h | Potency, µM (doses to about 102 µM), actives largely listed as inhibitors | actives 8.8% (n = 350,000) | AID 504332; note: nearly all actives have a fitted effect of over 75% in size
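Step 1: enzyme (final 20 nM) with compound, 15 min RT. Step 2: substrate peptide 500 nM and SAM 20 uM, 2 h RT. Step 3: anti-H3K9me1 antibody and AlphaScreen beads, 10 min, then plate read.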
BAZ2B inh – inhibitors of human BAZ2B bromodomain. Q9UIF8. AlphaScreen BAZ2B-H3K14Ac peptide displacement. Potency, µM (top dose mostly 114 µM), hits mostly inhibitors. actives 4.4% (n = 360,000). AID 504333; note: nearly all actives have a fitted effect of over 60% in size
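Complex of BAZ2B and biotin-H3K14Ac (50 nM apiece) forms over 30 min at RT, then faces library compounds up to 110 uM for another 30 min; AlphaScreen beads added, 20 min dark incubation, luminescence read.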
L3MBTL1 inh – inhibitors of human L3MBTL1 | Q9Y468 | AlphaScreen L3MBTL1–H3K9me1 peptide binding | Potency, µM (titrated, usually from 57.1 µM), hits mostly inhibitors | actives 0.66% (n = 230,000) | AID 485360; note: nearly all actives have a fitted effect of over 60% in size
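L3MBTL1 (50 nM) pre-complexed 30 min with biotinylated H3(1-15)K9me1 peptide (75 nM), then compounds added for 30 min at room temperature; AlphaScreen streptavidin donor/nickel chelate acceptor beads (10 ug/mL final) read after 30 min dark incubation.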
HP1b binding inh – HP1-beta chromodomain-methylated histone interaction inhibition; AlphaScreen HP1-beta / biotin-H3K9me3 peptide binding; Potency, µM (doses to about 114 µM), usual class: inhibitors; actives 0.56% (n = 390,000); P83916; note: nearly all actives have a fitted effect of over 70% in size
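HP1-beta protein (50 nM final) preincubated 30 min at room temperature with biotinylated H3(1-18)K9me3 peptide (50 nM) in PBS pH 7.4, 0.01% Tween-20, then compound added for 30 min. AlphaScreen streptavidin donor/nickel chelate acceptor beads (10 ug/mL final), 30 min dark, luminescence read.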
Hits are given with their value; [ ] = remark or other dose. Calls come from the whole dose curve; as a rule, active = well fitted inhibition curve with a large enough effect; inconclusive = small, poorly fitted or top-dose-only effect; inactive = no such curve, though single readings can be large or run the other way.

`COc1cc(C2Nc3cccc4cccc(c34)N2)ccc1O` gave JMJD2A Tudor inh 50µM, G9a inh 8.9µM, BAZ2B inh inconclusive, L3MBTL1 inh inactive and HP1b binding inh inconclusive.
CN1CCN(S(=O)(=O)c2ccc(CNC(=O)c3ccccc3)s2)CC1 was read as JMJD2A Tudor inh inactive, G9a inh inactive, BAZ2B inh inactive and HP1b binding inh inactive.
For CN(C)N=Nc1ccc(-c2cn(Cc3ccccc3)cn2)cc1 the results were JMJD2A Tudor inh inconclusive, BAZ2B inh 45µM, L3MBTL1 inh inactive and HP1b binding inh inactive.
Cc1ccc(N=Nc2ccc3ccccc3c2O)cc1 was read as JMJD2A Tudor inh 3.2µM, G9a inh 2µM, BAZ2B inh 1.1µM, L3MBTL1 inh inconclusive and HP1b binding inh inconclusive.
`Cc1cccc(N=C2NC(=O)/C(=C/C=C/c3ccco3)S2)c1C` gave JMJD2A Tudor inh 40µM, G9a inh 18µM, BAZ2B inh 22µM, L3MBTL1 inh 7.9µM and HP1b binding inh 45µM.
For Cc1ccc(NC(=O)CSc2ncc3c(n2)-c2ccccc2N(C)S3(=O)=O)c(Cl)c1 the results were JMJD2A Tudor inh inactive, G9a inh inactive, BAZ2B inh inactive and HP1b binding inh inactive.
`FC(F)(F)c1ccc(CN2CCN(Cc3ccco3)CC2)cc1` gave JMJD2A Tudor inh inactive, G9a inh 50µM, BAZ2B inh inactive, L3MBTL1 inh inactive and HP1b binding inh inactive.
Screening Cc1cc(S(=O)(=O)NCC(c2ccc3c(c2)OCO3)N2CCOCC2)ccc1F (stereo unspecified) returned JMJD2A Tudor inh inactive, G9a inh inconclusive, BAZ2B inh inactive, L3MBTL1 inh inactive and HP1b binding inh inactive.
Screening Cc1ccc(S(=O)(=O)c2nc(-c3ccccc3)oc2NCCCN2CCOCC2)cc1 returned JMJD2A Tudor inh inconclusive, G9a inh inconclusive, BAZ2B inh inactive, L3MBTL1 inh inactive and HP1b binding inh inactive.
For O=C(NCCc1ccccc1Cl)c1ccc(Cn2c(=O)c3cccn3c3cccnc32)cc1 the results were JMJD2A Tudor inh inconclusive, G9a inh inconclusive, BAZ2B inh inconclusive and HP1b binding inh inactive.
Screening COc1ccc(/C=C/C(=O)Nc2ccc3nc4c(c(Nc5ccccc5OC)c3c2)CCCC4)cc1 returned JMJD2A Tudor inh inconclusive, G9a inh 7.9µM, BAZ2B inh inactive and HP1b binding inh inactive.
CCn1c(C)cc(/C=C2/SC(=S)NC2=O)c1C was read as JMJD2A Tudor inh inactive, G9a inh inconclusive, BAZ2B inh inactive, L3MBTL1 inh inactive and HP1b binding inh inactive.
`COC(=O)CCCCC(=O)C1C(=O)CC(C)(C)C(C(=O)OC)C1=O` (stereo unspecified) gave JMJD2A Tudor inh inconclusive, G9a inh inconclusive, BAZ2B inh inactive, L3MBTL1 inh inactive and HP1b binding inh inactive.
Screening CCOC(=O)c1ccc(NC(=O)CCc2c(C)nc3nc[nH]n3c2=O)cc1 returned JMJD2A Tudor inh inactive, G9a inh inactive, BAZ2B inh 56.2µM and HP1b binding inh inactive.
Screening CNC(=O)N(O)C1N(C)C(=O)N(CC(=O)OC)C1(C)C (stereo unspecified) returned JMJD2A Tudor inh 15.8µM, G9a inh inactive, BAZ2B inh inactive, L3MBTL1 inh inactive and HP1b binding inh inactive.
`CSc1ccccc1NC(=S)N/N=C/c1cccn1Cc1cccc(C)c1` gave JMJD2A Tudor inh inactive, G9a inh 25µM, BAZ2B inh 8.9µM and HP1b binding inh inactive.
Screening COc1ccc(Br)c2c1-c1nc(NC(=O)c3ccc(F)cc3)sc1C2 returned JMJD2A Tudor inh inactive, G9a inh inactive, BAZ2B inh 71µM and HP1b binding inh inactive.
CCCCN(C)C(=O)C1CCN(Cc2ccc(OCc3ccccc3)cc2)CC1 was read as JMJD2A Tudor inh 3.5µM, G9a inh inconclusive, BAZ2B inh inconclusive, L3MBTL1 inh inactive and HP1b binding inh inactive.
COc1ccc(-c2nc3n(n2)C(=O)CC(c2ccco2)S3)cc1 (stereo unspecified) was read as JMJD2A Tudor inh 32µM, G9a inh 2.2µM, BAZ2B inh inconclusive, L3MBTL1 inh inconclusive and HP1b binding inh inactive.
COc1ccc(C2=CC(c3ccc(F)cc3)n3ncc(C(=O)Nc4ccc(C)cc4)c3N2)cc1 (stereo unspecified) was read as JMJD2A Tudor inh inconclusive, G9a inh inactive, BAZ2B inh inactive and HP1b binding inh inactive.
For COc1cccc(C2/C(=C(\O)c3ccc4c(c3)OCCO4)C(=O)C(=O)N2Cc2cccnc2)c1 (stereo unspecified) the results were JMJD2A Tudor inh inactive, G9a inh 56.2µM, BAZ2B inh inactive and HP1b binding inh inactive.
`COc1ccc(CN2CCC(C(=O)N3CCN(c4ccccc4F)CC3)CC2)cc1OC` gave JMJD2A Tudor inh 0.89µM, G9a inh inconclusive, BAZ2B inh 56µM, L3MBTL1 inh inactive and HP1b binding inh inconclusive.
`COc1cccc(/C=N/NC(=O)C(C)n2nnc3ccccc32)c1` (stereo unspecified) gave JMJD2A Tudor inh 45µM, G9a inh inactive, BAZ2B inh inactive, L3MBTL1 inh inactive and HP1b binding inh inactive.
O=[N+]([O-])c1cccc(-c2ccc(CN3CCCCC3)o2)c1 was read as JMJD2A Tudor inh inactive, BAZ2B inh inactive, L3MBTL1 inh inactive and HP1b binding inh inactive.
Screening CN(C)c1ccc(C(=O)OCC(=O)Nc2ccc(S(N)(=O)=O)cc2)cc1 returned JMJD2A Tudor inh 56µM, G9a inh inconclusive, L3MBTL1 inh inactive and HP1b binding inh inconclusive.
CO/N=C/C(=N\Nc1ccc(OC)cc1)C(=O)c1ccc(OC)cc1 was read as JMJD2A Tudor inh inconclusive, G9a inh 35.5µM, BAZ2B inh inconclusive and HP1b binding inh inactive.
`O=C(COc1ccc(C(=O)c2ccccc2)cc1)Nc1cccnc1` gave JMJD2A Tudor inh inactive, G9a inh inactive, BAZ2B inh inactive and HP1b binding inh inactive.
CCSc1nnc(NC(=O)CSc2sc3c(O)cc(=O)[nH]c3c2C#N)s1 was read as JMJD2A Tudor inh inconclusive, G9a inh inconclusive, BAZ2B inh 79µM and HP1b binding inh inactive.
Screening COc1cc(/C=C2\C(=O)ON=C2c2ccccc2)cc(Cl)c1O returned JMJD2A Tudor inh 22µM, G9a inh 35µM, BAZ2B inh 45µM, L3MBTL1 inh inactive and HP1b binding inh 45µM.
Screening CC1(C)CC(=O)C=C(Nc2ccccc2N)C1 returned JMJD2A Tudor inh inactive, G9a inh inconclusive, BAZ2B inh inconclusive, L3MBTL1 inh inactive and HP1b binding inh inactive.
For COc1cc(C2C(C(C)=O)=C(C)Nc3ncnn32)ccc1O (stereo unspecified) the results were JMJD2A Tudor inh inactive, G9a inh inactive, BAZ2B inh inactive, L3MBTL1 inh inactive and HP1b binding inh inactive.
Screening Cc1cccc(NC(=O)c2ccc(Cn3nc(N4CCN(c5ccccc5)CC4)ccc3=O)o2)c1C returned JMJD2A Tudor inh inconclusive, G9a inh inconclusive, BAZ2B inh inactive and HP1b binding inh inactive.
CC1(C)CC[C@]2(C(=O)O)CC[C@@]3(C)C(=CCC4[C@@]5(C)CCC(O)C(C)(C)C5CC[C@@]43C)C2C1 (stereo partly specified) was read as G9a inh inactive[2.33 µM].
`C=CCc1cccc(Cl)c1OCCCNC1CCCC1` gave JMJD2A Tudor inh 50µM, BAZ2B inh inconclusive, L3MBTL1 inh inactive and HP1b binding inh inactive.
Screening O=C(CSc1ncn[nH]1)c1ccco1 returned JMJD2A Tudor inh inactive[11.4 µM], G9a inh 5.6µM, BAZ2B inh inactive, L3MBTL1 inh inactive and HP1b binding inh inconclusive.
